From PubChem BioAssay AID1851 (National Center for Advancing Translational Sciences (NCATS), 2009)
Values joined by “and” are separate entries in the source; they are usually repeats but may differ in a detail not shown here. Identical values can stand only once. About 5,700 (36%) of roughly 16,000 compounds were called active. About 24% were inconclusive and are not listed. Calls come from the whole dose curve; as a rule, active = well fitted curve in the direction sought with a large enough effect; inconclusive = small, poorly fitted or top-dose-only effect, or effect the other way; inactive = no such curve, though single readings can be large or run the other way. This is one part of the list.

Target: Cytochrome P450 1A2 (Homo sapiens) (UniProt P05177)
Sequence (P05177 whole entry, looked up): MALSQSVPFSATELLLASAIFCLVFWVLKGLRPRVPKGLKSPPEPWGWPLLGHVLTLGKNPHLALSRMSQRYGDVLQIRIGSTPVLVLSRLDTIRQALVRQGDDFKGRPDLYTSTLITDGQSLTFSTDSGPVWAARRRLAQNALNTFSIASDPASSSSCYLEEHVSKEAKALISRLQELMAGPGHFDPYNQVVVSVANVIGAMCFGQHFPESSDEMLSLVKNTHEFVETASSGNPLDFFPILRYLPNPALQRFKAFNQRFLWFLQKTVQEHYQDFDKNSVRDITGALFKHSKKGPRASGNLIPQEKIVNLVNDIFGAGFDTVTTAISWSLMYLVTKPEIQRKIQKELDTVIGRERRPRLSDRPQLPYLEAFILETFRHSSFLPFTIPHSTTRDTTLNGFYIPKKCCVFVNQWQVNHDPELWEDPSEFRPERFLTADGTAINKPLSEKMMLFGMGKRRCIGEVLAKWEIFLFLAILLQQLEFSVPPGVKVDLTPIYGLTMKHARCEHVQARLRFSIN
Assay: Cytochrome panel assay with activity outcomes
Conditions: recombinant CYP, pro-luciferin dealkylation, luminescence, p450-cyp1a2; series mostly up to 57.1 µM; activity, negative = inhibition: at the top concentration
% is set by controls: 0 for no effect and ±100 for the full control effect.

| SMILES | activity, negative = inhibition | AC50 |
| --- | --- | --- |
| Cc1cccc(CNc2ncncc2-c2ccccc2Cl)c1 |  | 3.16 µM (active) |
| CN(C)Cc1ccc(-c2cc3onc(-c4ccccc4)c3c(=O)n2C)cc1 | -13.3% [at 11.4 µM] (inactive) |  |
| C[N+]1(C)CCc2cc(O)c(O)cc2[C@H]1Cc1ccc(O)c(O)c1 | -12.1% [at 2.29 µM] (inactive) |  |
| C/C(CCc1ccc2c(c1)OCO2)=N\N=C1\NC(=O)CC(C(=O)Nc2ccccc2)S1 (centres undefined) |  | 15.8 µM (active) |
| CC(C)Oc1ccc2c(=O)c3cc(C(=O)O)ccc3oc2c1 | -20.5% (inactive) |  |
| CCN1CCN(C(c2ccccn2)c2c(NC(=O)c3ccccc3)sc(C)c2C)CC1 (centres undefined) | -13.5% (inactive) |  |
| COc1ccc(NC(=O)c2cccs2)c([N+](=O)[O-])c1 |  | 3.16 µM (active) |
| Cc1ccc(CS(=O)(=O)CCC(=O)NCc2ccccn2)cc1 | -11% (inactive) |  |
| COc1ccc(-n2c(=O)c(C)nc3cnc(Nc4cccc(OC)c4)nc32)cc1 |  | 15.8 µM (active) |
| Cc1nc2ncnn2c(C)c1CCC(=O)Nc1ccc(S(=O)(=O)N2CCCCCC2)cc1 | -36% (inactive) |  |
| CC1CCN(C(=O)CN(C)S(=O)(=O)c2cccc3nsnc23)CC1 | -17.7% (inactive) |  |
| O=S(=O)(NCc1cc(-c2ccccc2Cl)no1)c1ccccc1 |  | 7.08 µM (active) |
| CCNc1ncc2nc(C)c(=O)n(Cc3ccc(F)cc3)c2n1 |  | 1.58 µM (active) |
| CC1CCC(=NNC(=O)Cc2ccccc2)CC1 (centres undefined) | -16.9% (inactive) |  |
| CCNc1ncc2nc(CCc3ccccc3)c(=O)n(-c3ccccc3)c2n1 |  | 1.26 µM (active) |
| CN(C)CCN1C(=O)C(O)=C(C(=O)c2cc3ccccc3o2)C1c1ccccn1 (centres undefined) |  | inactive |
| COc1ccc2[nH]cc(CCNc3ccnc(-c4ccc5c(c4)OCO5)n3)c2c1 |  | 0.631 µM (active) |
| CCCCOC(=O)Nc1ccccc1C(=O)OC |  | 2 µM (active) |
| Cc1noc(C)c1C(=O)N1CCC[C@@]2(CCN(Cc3cc(C(F)(F)F)cc(C(F)(F)F)c3)C2)C1 | 16.9% (inactive) |  |
| COc1cccc(-c2nc(CS(=O)(=O)CC(=O)NCCCOC(C)C)c(C)o2)c1 | -11.6% (inactive) |  |
| CCCCNC(=O)c1cc2nc3c(c(C(F)(F)F)n2n1)CCc1ccccc1-3 |  | 2.51 µM (active) |
| c1ccc(CNc2ccnc(-c3ccoc3)n2)cc1 |  | 2.51 µM (active) |
| Cc1ccc2c(C)nc(Nc3nc(CSc4nc5ccccc5[nH]4)cc(=O)[nH]3)nc2c1 |  | 11.2 µM (active) |
| CCOC(=O)c1ccc(-c2ccc(CO)o2)cc1 |  | 2.51 µM (active) |
| c1cn(-c2ccnc(-c3ccc4c(c3)OCO4)n2)cn1 |  | 0.0251 µM (active) |

| SMILES | activity, negative = inhibition | AC50 |
| --- | --- | --- |
| O=C(CSCc1cccc(Cl)c1)NCc1ccc2c(c1)OCO2 |  | 3.16 µM (active) |
| Cn1cc(C2=C(c3ccc(Cl)cc3Cl)C(=O)NC2=O)c2ccccc21 |  | 3.16 µM (active) |
| C=CCNCCOCCOc1ccc(C)cc1[N+](=O)[O-] |  | 0.794 µM (active) |
| CCN(CC)c1ccc(/C=C/c2nc3ccccc3s2)cc1 |  | 2.51 µM (active) |
| O=C(Nc1cccc(OC(=O)c2ccco2)c1)c1ccco1 |  | 22.4 µM (active) |
| CCOC(=O)c1ccc(N)cc1 |  | 2 µM (active) |
| CCOc1cc(/C=C2\N=C(C)OC2=O)cc(Br)c1OCC(=O)OC |  | 17.8 µM (active) |
| CCOC(=O)Cc1csc(NC(=O)c2ccc(Cl)nc2)n1 |  | 10 µM (active) |
| C#CCCCO/N=C1/[C@H]2O[C@@H]2[C@@H](O)[C@H]2[C@H]1CCn1c(=O)n(C)c(=O)n12 | -0.0514% [at 11.4 µM] (inactive) |  |
| CCN1CCN(c2nc3ccccc3nc2C(C#N)C(=O)OC2CCCCC2)CC1 (centres undefined) | -18.3% (inactive) |  |
| CO[C@H]1COC(=O)[C@H]2CCCN2C(=O)C/C=C\[C@@H](C)[C@H](OC)COC(=O)C/C=C\[C@@H]1C | 1.68% [at 11.4 µM] (inactive) |  |
| O=C(N/N=C/c1cccc([N+](=O)[O-])c1)c1cc2c(ccc3ccccc32)o1 |  | 0.355 µM (active) |
| CN(C)c1ccc(/C=N\NC(=O)c2cnc3ccccc3c2)cc1 |  | 1.58 µM (active) |
| Cc1cccc(OCCn2c(-c3ccco3)nc3ccccc32)c1 |  | 1.58 µM (active) |
| CCOC(=O)c1sc(NC(=O)CCCCCN2C(=O)c3cccc4cccc(c34)C2=O)nc1C |  | 25.1 µM (active) |
| O=C(O)C1(Nc2ccc(Cl)cc2)CCCC1 | -2.69% [at 11.4 µM] (inactive) |  |
| O=c1c(Cl)c(N2CCN(S(=O)(=O)c3ccc(F)cc3)CC2)cnn1-c1cccc(Cl)c1 | -4.11% (inactive) |  |
| COC(=O)c1c(NC(=O)CC2Nc3ccccc3NC2=O)sc(C)c1C (centres undefined) |  | 10 µM (active) |
| CC(C)(CO[C@H]1C[C@H]2CC[C@@]1(C)C2(C)C)[N+](=O)[O-] | -17.1% [at 11.4 µM] (inactive) |  |
| CCOC(=O)N1CCN(C(=O)c2ccc(NC(C)=O)cc2)CC1 | 6.91% (inactive) |  |
| COc1ccc(/C=C/C(=O)Oc2cccc(/C=N/NC(=O)COc3c(C)cccc3C)c2)cc1 | -9.66% (inactive) |  |
| COc1cccc(/C(O)=C2/C(=O)C(=O)N(Cc3cccnc3)C2c2ccco2)c1 (centres undefined) | -6.23% (inactive) |  |
| O=C(NCCN1CCN(Cc2ccccc2)CC1)C1c2ccccc2C(=O)N2CCc3ccccc3C12 (centres undefined) | -14% (inactive) |  |
| N#CC(=C(/N)Sc1ccccc1N)/C(C#N)=C(/N)Sc1ccccc1N |  | 12.6 µM (active) |
| C/C(CCN1CCCCc2nc(C)c(C)cc21)=N\O[C@@H](C)c1cn([C@H](CO)Cc2ccccc2)nn1 | -1.07% [at 11.4 µM] (inactive) and -1.23% [at 11.4 µM] (inactive) |  |

| SMILES | activity, negative = inhibition | AC50 |
| --- | --- | --- |
| CC(=O)OC[C@@H]1O[C@@H](O/N=C2/C[C@@H](O)[C@@H](O)[C@@H]3[C@H]4C(=O)N(c5ccc(F)cc5F)C(=O)[C@@H]4CC[C@H]23)[C@H](OC(C)=O)[C@H](OC(C)=O)[C@@H]1OC(C)=O | -3.19% [at 11.4 µM] (inactive) |  |
| CCOc1ccc(CCNC(=O)CCCN2C(=O)c3ccccc3C2=O)cc1OCC | -7.98% (inactive) |  |
| CC(CC(=O)O)(CC(=O)O)C(=O)O | -5.85% [at 11.4 µM] (inactive) |  |
| COc1cccc(-c2cc(C(F)(F)F)nc(N3CCCCC3)n2)c1 |  | 1 µM (active) |
| COC(=O)[C@@]1(Cc2ccc(F)cc2)[C@@H]2C(=CC(=O)[C@H]2CC(=O)C(=O)N(C)C)CN1C(=O)c1ccccc1 | -12.2% (inactive) |  |
| O=C(Nc1ccc(Cl)cc1)c1cnc(-c2ccccc2)nc1-c1ccccc1 |  | 0.708 µM (active) |
| Cc1nnc(-c2cccc(Br)c2)c2cn(-c3ccccc3Cl)nc12 |  | 1.58 µM (active) |
| CC(C)(Oc1ccc(Cl)cc1)C(=O)Nc1cccnc1 |  | 2 µM (active) |
| COc1ccccc1CNc1ccnc(-c2ccc(C(=O)N(C)C)cc2)n1 |  | 12.6 µM (active) |
| COc1ccc(CNC(=O)C2CC(c3cccc([N+](=O)[O-])c3)=NO2)cc1 (centres undefined) |  | 15.8 µM (active) |
| Clc1ccccc1CNCC1CCC(CNCc2ccccc2Cl)CC1 (centres undefined) | -6.82% (inactive) |  |
| Cc1ccc(OC(=O)c2cccc(C(=O)Oc3ccc(C)cc3)n2)cc1 | 13.2% (inactive) |  |
| N#C/C(=C\c1cc([N+](=O)[O-])c(N2CCCCC2)cc1N1CCCCC1)c1nn(-c2ccccc2)c(N)c1C#N | -19.8% (inactive) |  |
| FC(F)(F)c1cccc(NC(=S)Nc2cccc(Cl)c2)c1 |  | 5.01 µM (active) |
| COc1ccc(-n2c(=O)c(C)nc3cnc(N4CCNCC4)nc32)cc1 |  | 15.8 µM (active) |
| CCCCOc1ccc(-c2nnn(CC(=O)c3c[nH]c4ccccc34)n2)cc1 | 9.73% (inactive) |  |
| CC(=O)NCCC(=O)Nc1sc2c(c1-c1nc3ccccc3[nH]1)CCCC2 |  | 7.08 µM (active) |
| CCOC(=O)c1cnc2cc(-c3ccc(C)cc3)nn2c1-c1ccccc1 |  | 2.24 µM (active) |
| C/C(=N\Nc1ccc([N+](=O)[O-])cc1)c1cccc(N)c1 |  | 1.26 µM (active) |
| Oc1[nH]c2ccccc2c1/C=N/c1nccs1 |  | 0.251 µM (active) |
| Cc1ccc(N(Cc2ccc([N+](=O)[O-])cc2)C(=O)c2ccco2)cc1 |  | 12.6 µM (active) |
| COc1ccc(O[C@H]2C=C[C@@H](c3ccccc3)O[C@H]2COC(=O)CC/C(C)=N/OCC[C@@H]2C=C[C@H](OC(C)=O)[C@H](COC(C)=O)O2)cc1 | -2.16% [at 11.4 µM] (inactive) |  |
| Cc1cc2c(s1)CCCCC(=O)N2 | -20.4% (inactive) |  |
| O=C1CC(N2CCOCC2)C(=O)N1c1cccc(Cl)c1 (centres undefined) | 2.37% (inactive) |  |
| CN1CCN(C(c2ccccc2)c2ccccc2)CC1 | -3.57% [at 25.6 µM] (inactive) |  |

| SMILES | activity, negative = inhibition | AC50 |
| --- | --- | --- |
| CN1CCN(c2ncc3nc(-c4cccc(C#N)c4)c(=O)n(Cc4ccc(F)cc4)c3n2)CC1 | -15.5% (inactive) |  |
| O=c1c(-c2ccccc2)nc2cnc(N3CCOCC3)nc2n1-c1ccccc1 |  | 12.6 µM (active) |
| COc1ccc(C[C@@H]2C(=O)N[C@H](C)C(=O)N(C)[C@@H]3Cc4ccc(cc4)Oc4cc(ccc4O)C[C@H](C(=O)N[C@@H](C)C(=O)N[C@H](C)C(=O)N2C)N(C)C3=O)cc1 | -16.4% [at 11.4 µM] (inactive) |  |
| O=C(N/N=C/c1ccncc1)c1cc2c(ccc3ccccc32)o1 |  | 0.355 µM (active) |
| O=C(O)CC1(CC(=O)O)Nc2ccccc2SC1=O | 2.04% [at 2.29 µM] (inactive) |  |
| CCn1c(SCC(=O)NC2CCCc3ccccc32)nnc1-c1cccs1 (centres undefined) | -21.7% (inactive) |  |
| O=Nc1ccc(NOC(=O)c2ccc(Br)cc2)cc1 |  | inactive |
| Cc1nnc(-c2cnn(-c3ccccc3)c2N)n1Cc1ccccc1 |  | 14.1 µM (active) |
| C[C@@H](C(=O)O)[C@H]1C[C@]1(C)[C@H](NC(=O)OCc1ccccc1)c1ccccc1 | -16% (inactive) |  |
| O=C(Nc1ccccc1)N1CC[C@@]2(CCCN(C(=O)c3cnccn3)C2)C1 | -8.64% (inactive) |  |
| Cc1cc(C)cc(N(C(=O)C2CCCC2)C2C=CS(=O)(=O)C2)c1 (centres undefined) | 21.4% (inactive) |  |
| Cc1ccccc1NC(=O)c1cccc2nc3ccccc3nc12 |  | 2 µM (active) |
| CN(Cc1ccco1)c1ccnc(-c2cccc(C#N)c2)n1 |  | 0.398 µM (active) |
| Cc1ccc(CNC(=O)Cn2c(=O)oc3ccccc32)o1 |  | 12.6 µM (active) |
| CS(=O)(=O)Nc1cccc(-c2ccc3ncnc(N4CCOCC4)c3c2)c1 |  | 12.6 µM (active) |
| COCC(=O)N1CCC2(CC1)CN(C(c1ccccc1)c1ccccc1)C2 | -6.23% (inactive) |  |
| O=C(CCc1ccccc1)NNC(=O)c1ccco1 | 7.32% (inactive) |  |
| COC(Cc1nnc(SC)n1-c1ccc(Cl)cc1)OC | 20% (inactive) |  |
| COC(=O)CCC(=O)NNC(=O)CCCOc1ccc(Cl)cc1Cl |  | 12.6 µM (active) |
| [N-]=[N+]=Nc1ccc(C(=O)CSC[C@@H](NC(=O)CC[C@@H](N)C(=O)O)C(=O)NCC(=O)O)cc1 | -18.2% (inactive) |  |
| COc1ccc(-c2cc(C(F)(F)F)nc(N3CCOCC3)n2)cc1OC |  | 0.501 µM (active) |
| COc1ccc(Cc2c(N)nc(N)nc2N)cc1 | -7.11% (inactive) |  |
| O=C(c1cnccn1)N1CCC2(CCCN(c3ncccn3)C2)CC1 | -20.1% (inactive) |  |
| O=C(N/N=C/c1c[nH]c2ccc(Br)cc12)c1ccn(Cc2ccc(Cl)cc2)n1 |  | 3.16 µM (active) |
